Test results: PubChem BioAssay (NCATS)
Where “and” joins values, the source holds several entries; their conditions need not be identical. Identical values can stand only once. Inconclusive results are not listed. Where a call stands in place of a potency, no number is given. Calls of active or inactive are those of the source. Calls come from the whole dose curve; as a rule, active = well fitted inhibition curve with a large enough effect; inconclusive = small, poorly fitted or top-dose-only effect; inactive = flat fitted curve, though single readings scatter.

Target: Ubiquitin carboxyl-terminal hydrolase 2 (Homo sapiens) (UniProt O75604)
Sequence (O75604 whole entry, looked up): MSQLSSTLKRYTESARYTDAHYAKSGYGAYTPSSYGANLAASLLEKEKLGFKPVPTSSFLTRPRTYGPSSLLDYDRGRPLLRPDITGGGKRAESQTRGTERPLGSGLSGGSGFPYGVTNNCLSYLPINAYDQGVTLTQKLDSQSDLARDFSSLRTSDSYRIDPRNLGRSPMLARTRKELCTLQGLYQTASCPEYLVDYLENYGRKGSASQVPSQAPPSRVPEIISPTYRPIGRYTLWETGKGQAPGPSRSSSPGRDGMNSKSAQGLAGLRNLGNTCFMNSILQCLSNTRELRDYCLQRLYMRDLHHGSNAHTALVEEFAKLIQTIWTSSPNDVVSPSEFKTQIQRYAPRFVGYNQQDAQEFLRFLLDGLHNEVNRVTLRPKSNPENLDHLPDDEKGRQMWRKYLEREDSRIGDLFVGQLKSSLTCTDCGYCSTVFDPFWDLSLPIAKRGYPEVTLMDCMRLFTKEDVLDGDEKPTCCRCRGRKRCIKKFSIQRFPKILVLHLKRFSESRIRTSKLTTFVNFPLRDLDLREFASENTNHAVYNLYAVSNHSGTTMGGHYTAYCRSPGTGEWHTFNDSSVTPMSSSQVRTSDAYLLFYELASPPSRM
Assay: qHTS for Inhibitors of Ubiquitin-specific Protease USP2a Using CHOP2 as the Reporter: K484 Substrate (AID 652173);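 note: cleavage of internally quenched K48 di-ubiquitin substrate measured as rising fluorescence over time; nearly all actives have a fitted effect of over 70% in size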; note: potency is the fitted concentration of half-maximal effect
Conditions: USP2 cleavage of DiUb K48 IQF substrate, fluorescence; series mostly up to 57.5 µM
Summary of the method: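 Kinetic fluorescence (Ex 525/Em 598) tracked cleavage of an internally quenched K48 di-ubiquitin substrate, added as a 100 nM solution. The enzyme was added as a 5 nM USP2 solution before compound pinning, with no-enzyme controls. Buffer: Tris pH 8, beta-mercaptoethanol, CHAPS.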

**Q.** For `O=C(Nc1ccc(S(=O)(=O)Nc2nccs2)cc1)c1cccnc1`, which Potency is on record?
**A.** inactive

**Q.** Which Potency does the source give for `Cc1ccc(S(=O)(=O)Nc2ccccc2C(=O)Nc2ccc(-c3ccccc3)nc2)cc1` here?
**A.** 4.85 µM (active)

**Q.** How did the Potency turn out when `COc1cccc(NS(=O)(=O)c2ccc(C)cc2)c1C(=O)Nc1nc(-c2ccccc2)cs1` was run?
**A.** 4.32 µM (active)

**Q.** For `Cc1ccc(CNc2ccccc2C(=O)Nc2nc(-c3ccccc3)cs2)cc1`, which Potency is on record?
**A.** 21.7 µM (active)

**Q.** For `Cc1ccc(S(=O)(=O)Nc2ccc(Cl)cc2C(=O)Nc2nc(-c3ccccc3)cs2)cc1`, which Potency is on record?
**A.** 1.09 µM (active) and 1.72 µM (active)

**Q.** With `O=C(Nc1ccc([S+](=O)([O-])Nc2nccs2)cc1)C1CCNCC1` as the compound, how does the Potency read?
**A.** inactive

**Q.** Which Potency does the source give for `Cc1ccc(-c2cc(C(=O)Nc3ccc(S(=O)(=O)Nc4ccc(C#N)cc4)cc3)c3ccccc3n2)cc1C` here?
**A.** 3.06 µM (active)

**Q.** For `COc1c(NS(=O)(=O)c2ccc(C)cc2)cccc1C(=O)Nc1nc(-c2ccccc2)cs1`, which Potency is on record?
**A.** 3.06 µM (active)

**Q.** With `COC(=O)c1ccccc1C(=O)Nc1nc(-c2ccccc2)cs1` as the compound, how does the Potency read?
**A.** 30.6 µM (active)

**Q.** `Cc1ccc(-c2cc(C(=O)Nc3ccc(-n4cncn4)cc3)c3ccccc3n2)cc1C` was tested. Which Potency did it give?
**A.** 7.69 µM (active)

**Q.** Which Potency does the source give for `Cc1ccc(S(=O)(=O)n2cc(C(=O)Nc3nc(-c4ccccc4)cs3)c3ccccc32)cc1` here?
**A.** 6.11 µM (active)

**Q.** Which Potency does the source give for `Cc1ccc(S(=O)(=O)Nc2ccccc2CNc2nc(-c3ccccc3)cs2)cc1` here?
**A.** 6.11 µM (active)

**Q.** How did the Potency turn out when `Cc1ccc(S(=O)(=O)Nc2cnccc2C(=O)Nc2ccc(S(=O)(=O)Nc3nccs3)cc2)cc1` was run?
**A.** 19.3 µM (active)

**Q.** Which Potency does the source give for `Cc1ccc(S(=O)(=O)Nc2ccc(C(=O)Nc3nc(-c4ccccc4)cs3)c(Cl)c2)cc1` here?
**A.** 1.93 µM (active)

Target: Calcium and integrin-binding protein 1 (Homo sapiens) (UniProt Q99828)
Sequence (Q99828 whole entry, looked up): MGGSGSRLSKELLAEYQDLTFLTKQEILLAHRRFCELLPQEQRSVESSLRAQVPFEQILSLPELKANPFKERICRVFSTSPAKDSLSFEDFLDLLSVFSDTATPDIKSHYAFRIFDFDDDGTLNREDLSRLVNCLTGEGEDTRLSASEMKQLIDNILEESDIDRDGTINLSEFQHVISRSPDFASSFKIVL
Assay: Primary qHTS for Identification of Calcium Integrin Binding Protein 1 (CIB1) Competitor (AID 1508620);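 note: GST tagged CIB1 binding a fluorescein labelled alphaIIb integrin peptide tracer; top concentration of the series differs between compounds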
Conditions: CIB1-GST / FITC-alphaIIb peptide fluorescence polarization; series mostly up to 114 µM
Summary of the method: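 Fluorescence polarization competition: GST-tagged CIB1 (1 uM final) preincubated with compound 15 min at room temperature, then FITC-labelled alphaIIb peptide (100 nM final) added. After 15 min at room temperature, polarization read at Ex 480/Em 540.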

**Q.** Which Potency does the source give for `O=C(Nc1nc(-c2ccccc2)cs1)c1ccccc1` here?
**A.** inactive

**Q.** For `O=C(Nc1nc(-c2ccccc2)cs1)c1ccccc1[N+](=O)[O-]`, which Potency is on record?
**A.** inactive

**Q.** With `COc1ccc(Cl)cc1C(=O)Nc1nc(-c2ccccc2)cs1` as the compound, how does the Potency read?
**A.** inactive

**Q.** For `Cc1ccc(-c2cc(C(=O)Nc3ccccc3C)c3ccccc3n2)cc1C`, which Potency is on record?
**A.** inactive

**Q.** How did the Potency turn out when `Cc1ccc(S(=O)(=O)Nc2ccc(C(=O)Nc3nc(-c4ccc(Cl)cc4)cs3)cc2)cc1` was run?
**A.** inactive

**Q.** For `COc1ccc(NS(=O)(=O)c2ccc(C)cc2)cc1C(=O)Nc1nc(-c2ccccc2)cs1`, which Potency is on record?
**A.** inactive

**Q.** How did the Potency turn out when `COc1ccc(NS(=O)(=O)c2ccc(C)cc2)c(C(=O)Nc2nc(-c3ccccc3)cs2)c1` was run?
**A.** inactive

**Q.** `Cc1ccc(-c2cc(C(=O)Nc3ccc(-n4cccn4)cc3)c3ccccc3n2)cc1C` was tested. Which Potency did it give?
**A.** inactive

**Q.** Which Potency does the source give for `N#Cc1cccc(S(=O)(=O)Nc2cnccc2C(=O)Nc2nc(-c3ccccc3)cs2)c1` here?
**A.** inactive

**Q.** How did the Potency turn out when `Cc1ccc(S(=O)(=O)Nc2cccc(C(=O)Nc3nc(-c4ccccc4)cs3)c2)cc1` was run?
**A.** inactive

**Q.** How did the Potency turn out when `Cc1ccc(NS(=O)(=O)c2ccc(C(=O)Nc3nc(-c4ccccc4)cs3)cc2)cc1` was run?
**A.** inactive

**Q.** For `Cc1ccc(C(=O)Nc2ccccc2C(=O)Nc2nc(-c3ccccc3)cs2)cc1`, which Potency is on record?
**A.** inactive

**Q.** How did the Potency turn out when `Cc1ccc(NS(=O)(=O)c2ccccc2C(=O)Nc2nc(-c3ccccc3)cs2)cc1` was run?
**A.** inactive

**Q.** How did the Potency turn out when `O=c1[nH]c(CN2CCOCC2)nc2sc3c(c12)CCC3` was run?
**A.** inactive

**Q.** With `Cc1ccc(NS(=O)(=O)c2cccc(C(=O)Nc3nc(-c4ccccc4)cs3)c2)cc1` as the compound, how does the Potency read?
**A.** inactive

**Q.** For `O=C(Nc1ccc([S+](=O)([O-])Nc2nccs2)cc1)c1ccn[nH]1`, which Potency is on record?
**A.** inactive

**Q.** With `Cc1ccc(S(=O)(=O)Nc2ccc(F)cc2C(=O)Nc2nc(-c3ccccc3)cs2)cc1` as the compound, how does the Potency read?
**A.** inactive

**Q.** `COc1ccccc1C(=O)Nc1nc(-c2ccccc2)cs1` was tested. Which Potency did it give?
**A.** inactive

**Q.** `COc1cc(NS(=O)(=O)c2ccc(C)cc2)ccc1C(=O)Nc1nc(-c2ccccc2)cs1` was tested. Which Potency did it give?
**A.** inactive

**Q.** With `Cc1ccc(-c2cc(C(=O)NCc3ccccc3)c3ccccc3n2)cc1C` as the compound, how does the Potency read?
**A.** inactive

**Q.** For `Cc1ccc(-c2cc(C(=O)NCc3ccc(S(C)(=O)=O)cc3)c3ccccc3n2)cc1C`, which Potency is on record?
**A.** inactive

**Q.** How did the Potency turn out when `COc1cc(Cl)ccc1C(=O)Nc1nc(-c2ccccc2)cs1` was run?
**A.** inactive

**Q.** With `COc1ccccc1NC(=O)c1cc(-c2ccc(C)c(C)c2)nc2ccccc12` as the compound, how does the Potency read?
**A.** inactive

**Q.** How did the Potency turn out when `Cc1ccc(S(=O)(=O)Nc2ccccc2C(=O)Nc2nc(-c3ccccc3)c(C)s2)cc1` was run?
**A.** inactive

**Q.** With `Cc1ccc(S(=O)(=O)Nc2cc(Cl)cc(C(=O)Nc3nc(-c4ccccc4)cs3)c2)cc1` as the compound, how does the Potency read?
**A.** inactive

**Q.** For `COc1ccc(C(=O)Nc2nc(-c3ccccc3)cs2)cc1NS(=O)(=O)c1ccc(C)cc1`, which Potency is on record?
**A.** inactive

**Q.** With `O=C(Nc1ccc(S(=O)(=O)Nc2nccs2)cc1)c1cccnc1` as the compound, how does the Potency read?
**A.** inactive
